An excerpt weighted towards active compounds, which were near 8.6% of everything screened.
Lassa entry: blocks Lassa virus binding or cell entry | Lassa virus pseudotyped entry inhibition, cell-based qHTS | Potency, µM (top dose mostly 49.2 µM), most hits filed as inhibitors | 18,000 compounds, 4.1% hits | AID 720533
Marburg entry: inhibitors of Marburg virus binding or entry into cells; Marburg virus pseudotype entry/binding inhibition, cell-based; Potency, µM (titrated, usually from 49.2 µM), hits mostly inhibitors; 18,000 compounds, 6.5% hits; AID 720532
Of the large screens only hits and unclear results are named; the others gave an inactive call; ! = repeats disagree. Calls follow the shape of the full dose curve; tested in HEK293 cells.

COc1cc(/C=C/C(=O)N2CCCCC2=O)cc(OC)c1OC	Lassa entry 11µM, Marburg entry 13µM
CCCCCCCCNS(=O)(=O)CCNCc1ccccc1	none
CCNc1nc(Cl)nc(NC(C)C)n1	none
NN=C(N)N	none
COC(=O)[C@@]1(C=C2c3ccc(F)cc3[C@@H](OC)[C@@H]2C)[C@@H]2CC=C[C@@H]21	none
COc1ccc2c(c[n+](C)c3c4cc5c(cc4ccc23)OCO5)c1OC	Lassa entry 10µM, Marburg entry 4.5µM
COc1cc(Nc2nccc(Nc3ccc4c(C)[nH]nc4c3)n2)cc(OC)c1OC	Lassa entry inconclusive, Marburg entry 9.96µM
CCN(CC)CCOC(=O)c1ccc(N)cc1	none
Cc1ccc2cc(CNC(C)CO)c(N3CCC(O)CC3)nc2c1 (centres undefined)	none
CCCOc1ccc2nc(NC(=O)OC)sc2c1	Lassa entry 3.16µM
COC(=O)C1=C(C)NC(C)=C(C(=O)OC)C1c1ccccc1[N+](=O)[O-]	Lassa entry inconclusive
C[C@@H]1C[C@@H]([C@@H](C)CC2CC(=O)NC(=O)C2)C(=O)[C@@H](C)C1	Lassa entry 4.5µM, Marburg entry 5µM
COc1ccc(-c2oc3ccccc3c(=O)c2O)cc1OC	none
CCN(CC)CCNC(C(=O)OCCC(C)C)c1ccccc1 (centres undefined)	Marburg entry inconclusive
CC(C)=CCN1C(=O)[C@]2(O[C@H](COc3ccccc3)CC3=C2CCC3)c2ccccc21	none
Fc1ccc(-c2ncn(C3CCNCC3)c2-c2ccnc(Oc3ccc4c(c3)OCO4)n2)cc1	Lassa entry inconclusive, Marburg entry 6.28µM
CC(Oc1cc(-n2cnc3ccc(OCC4CCN(C)CC4)cc32)sc1C(N)=O)c1ccccc1Cl (centres undefined)	Marburg entry 0.63µM (no result: Lassa entry)
C[n+]1cc2c3c(ccc2c2ccc4cc5c(cc4c21)OCO5)OCO3	Lassa entry 20µM, Marburg entry 6.3µM
CC(C)CCNC(=O)C(CC(C)C)NC(=O)C1OC1C(=O)O (centres undefined)	none
O=C1C=CC(=C(c2ccc(O)cc2)c2ccc(O)cc2)C=C1	Lassa entry 8.9µM, Marburg entry 13µM
COc1ccc2cc1Oc1ccc(cc1)CC1c3cc(c(OC)cc3CCN1C)Oc1c(OC)c(OC)c(OC)c3c1C(C2)N(C)CC3 (centres undefined)	Lassa entry inconclusive, Marburg entry 10µM
CC(C)(C)Nc1oc(-c2ccccc2)nc1-c1ccc(C(F)(F)F)cc1	none
COC(=O)[C@H]1Cc2c([nH]c3ccccc23)CN1C(=O)COc1ccc2c(C)cc(=O)oc2c1	none
COc1cc(Br)c(C[N+]2(CCOCCC3CCC4CC3C4(C)C)CCOCC2)cc1OC (centres undefined)	Lassa entry 4.5µM, Marburg entry inconclusive
CC(=O)NS(=O)(=O)c1ccc(N)cc1	none
C=CCNC(=O)[C@H]1C=C(OC)C(=O)C[C@H](c2ccccc2)[C@H]1C	none
COc1cccc([C@@H]2Oc3ccc(Br)cc3C[C@H]2OC(=O)NS(=O)(=O)c2ccc(F)cc2)c1	none
COc1ccc(C(=O)Oc2ccc3c(-c4ccc(OC)cc4)cc(=O)oc3c2)cc1	none
C[C@@H](Cc1ccccc1)NCCC(c1ccccc1)c1ccccc1	Lassa entry inconclusive, Marburg entry 7.9µM
CC[C@@H](C)[C@@H](CO[C@@H](Cc1ccccc1)C(=O)N[C@@H](CCS(C)(=O)=O)C(=O)OC(C)C)NC[C@@H](N)CS	Marburg entry 10µM
COc1ccccc1C(=O)N[C@@H]1c2ccccc2C2(CCN(Cc3cnn(C)c3C)CC2)[C@H]1O	none
O=C(OC1CNC(C#Cc2cc3ncnc(Nc4ccc(OCc5cccc(F)c5)c(Cl)c4)c3s2)C1)N1CCOCC1 (centres undefined)	Lassa entry inconclusive, Marburg entry 12.5µM
CC(=O)OC1CC(OC(C)=O)[C@]2(C)C(CC(OC(C)=O)[C@]3(C)C2CC[C@@]2(C)C(c4ccoc4)C[C@H]4O[C@]432)C1(C)C (some centres undefined)	none
O=c1c2ccccc2oc2cc(O)c(C3COCC(CO)C(O)C(O)C3O)c(O)c12 (centres undefined)	Marburg entry 14.1µM
C[C@H]1[C@H](c2ccccc2)Oc2cc(Br)ccc2S(=O)(=O)N1Cc1ccc(Cl)cc1	none
CN1C2CCC1CC(OC(=O)C(O)c1ccccc1)C2 (centres undefined)	none
COc1ccc2c(c1)C(=O)[C@@H](OC(=O)N[C@H]1CCCc3ccccc31)[C@H](c1ccc(OC)c(Br)c1)O2	none
Cc1ncc(-c2ccc(F)cc2)c(C2CCCN(Cc3cccc(O)c3)C2)n1 (centres undefined)	Marburg entry inconclusive
CC(=O)O[C@H]1C[C@@H]2CC[C@@H]3[C@H](CC[C@@]4(C)[C@H]3C[C@H]([N+]3(C)CCCCC3)[C@@H]4OC(C)=O)[C@@]2(C)C[C@@H]1N1CCCCC1	none
C=C1C(=O)OC2C=C(C)CCC=C(C)CCC12 (centres undefined)	none
COc1cc(C)c(/C=C/C(C)=C/C=C/C(C)=C/C(=O)O)c(C)c1C	none
NC1CCN(c2cccc(Cl)n2)CC1	none
C[N+](C)(C)CCCCCC[N+](C)(C)C	none
N[C@@H](Cc1ccc(O)cc1)C(=O)O	none
CCCCCCCCCCCCCCCC(=O)OC[C@H](O)[C@H]1OC(=O)C(O)=C1O	none
C[C@H]1O[C@@H](O[C@H]2CC[C@@]3(C)[C@H](CC[C@@H]4[C@@H]3C[C@@H](O)[C@]3(C)[C@@H](C5=CC(=O)OC5)CC[C@]43O)C2)C[C@H](O)[C@@H]1O[C@H]1C[C@H](O)[C@H](O[C@H]2C[C@H](O)[C@H](O[C@@H]3O[C@H](CO)[C@@H](O)[C@H](O)[C@H]3O)[C@@H](C)O2)[C@@H](C)O1	Lassa entry 0.35µM, Marburg entry 0.28µM
CCC(=O)c1ccc(O)cc1	none
C[C@@H]1O[C@@H](OC[C@H]2O[C@@H](Oc3c(-c4ccc(OCCO)c(OCCO)c4)oc4cc(OCCO)cc(O)c4c3=O)[C@H](O)[C@@H](O)[C@@H]2O)[C@H](O)[C@H](O)[C@H]1O	none
CC(C)Nc1oc(-c2ccccc2)nc1C=Cc1ccccc1	none
OC[C@@H]1O[C@@H](O)[C@H](O)[C@H](O)[C@@H]1O	none
C=C1C[C@@H]2[C@H](CC[C@]3(C)C(=O)CC[C@@H]23)[C@@]2(C)C=CC(=O)C=C12	none
c1ccc(-c2n[nH]c3c2oc2ccccc23)cc1	none
NC(=NCCCCCCN=C(N)/N=C(\N)Nc1ccc(Cl)cc1)/N=C(\N)Nc1ccc(Cl)cc1	Lassa entry 10µM!, Marburg entry inconclusive
CN(C)[C@H](Cc1ccccc1)c1ccccc1	none
O=[N+]([O-])c1ccc(CN2CC(N3CCN(CC4CC4)CC3)CS2(=O)=O)cc1 (centres undefined)	none
COc1ccccc1N1CCN(C[C@@H](C(=O)NC(C)(C)C)c2ccccc2)CC1	none
COc1cccc(-c2nc3cc4c(cc3cc2CN(C(=O)c2cccs2)C2CC2)CCC4)c1OC	Lassa entry 12.6µM, Marburg entry inconclusive
OC1CCN(Cc2ccc3c(c2)CN(C/C=C/c2ccco2)CCO3)CC1	none
CCN(Cc1ccccc1)c1cc2c(c3c1ccn3C)C1CCC2C1 (centres undefined)	none
COc1ccc(-c2ccc(C(=O)NCC3Cc4cccc(-c5nc(C)cnc5C)c4O3)o2)cc1 (centres undefined)	none
COC(=O)[C@@]1(O)C[C@@H]2O[C@@]1(C)n1c3ccccc3c3c4c(c5c6ccccc6n2c5c31)C(=O)NC4	Marburg entry 14µM
COC(=O)[C@@]1(C)CCC[C@@]2(C)c3ccc(O)c(C(C)C)c3CCC21 (some centres undefined)	Lassa entry 11µM, Marburg entry 13µM
CC1(OC(=O)c2cnc3ccccc3n2)C(=O)C=C2C=C(C3CC3)OC=C2C1=O (centres undefined)	none
COc1cccc(-c2cncnc2NCCc2cnc[nH]2)c1	none
CN(C)CC(C)(C)CNC(=O)c1cnn(-c2ncc3c(n2)-c2ccccc2CC3)c1-c1ccco1	Marburg entry inconclusive
CCCCCCCCCC[N+](C)(C)CCCCCCCCCC	Lassa entry 25µM, Marburg entry inconclusive
CC(=O)OC1CC(OC(C)=O)[C@]2(C)C(CC(=O)[C@]3(C)C2CC[C@@]2(C)C(c4ccoc4)OC(=O)C4O[C@@]423)C1(C)C (some centres undefined)	none
O=C1C2CC=CCC2C(=O)N1SC(Cl)(Cl)Cl (centres undefined)	Lassa entry 10µM, Marburg entry inconclusive
CC(C)C[C@H](N)C(=O)N[C@H](C(=O)N[C@H](C(=O)N[C@@H](Cc1ccc(O)cc1)C(=O)N1CCC[C@H]1C(=O)N[C@@H](Cc1c[nH]c2ccccc12)C(=O)N[C@H](C(=O)N[C@@H](CCC(N)=O)C(=O)N[C@@H](CCCN=C(N)N)C(=O)O)[C@@H](C)O)C(C)C)C(C)C	none

High-throughput results from PubChem.
